Source: PubChem
Compounds with a hit are over-represented: about 6.5% of the library has one in this group of screens.
Vaccinia mCherry: qHTS for Stage-Specific Inhibitors of Vaccinia Orthopoxvirus: mCherry Reporter Primary qHTS | Vaccinia virus mCherry reporter infection, fluorescence | Potency, µM (titrated, usually from 36.5 µM), actives largely listed as inhibitors | 0.63% of 310,000 active; calls by dose curve; tested in A549 cells; further: nearly all actives have a fitted effect of over 35% in size
FMDV antiviral: High Throughput Screening for Foot and Mouth Disease Virus Antivirals | FMDV antiviral cell-based qHTS | Potency, µM (series often up to 57.9 µM), hits mostly inhibitors | 1.2% of 410,000 active | AID 1159524, 2015; calls by dose curve; tested in HEK293T cells; further: read-out not given here; nearly all actives have a fitted effect of over 45% in size
VACV Venus inh: qHTS for Stage-Specific Inhibitors of Vaccinia Orthopoxvirus: Venus Reporter Primary qHTS; AID 720580, 2013; 0.46% of 330,000 active; Potency, µM (top dose mostly 36.5 µM), most hits filed as inhibitors; Vaccinia virus Venus reporter expression, fluorescence; calls by dose curve; tested in A549 cells; further: nearly all actives have a fitted effect of over 30% in size
LASV entry inh: qHTS for Inhibitors of binding or entry into cells for Lassa Virus; Lassa virus pseudotype entry inhibition, cell reporter; Potency, µM (highest dose often 37.9 µM), actives largely listed as inhibitors; 1.2% of 300,000 active; calls by dose curve; tested in HEK293 cells; further: nearly all actives have a fitted effect of over 50% in size
HCMV antiviral: qHTS Assay for inhibitors of the human cytomegalovirus (HCMV). HFF cells, HCMV-luciferase reporter, 72 h; hits give low values. activity change, negative = inhibition, % at 57.5 µM. 4.5% of 410,000 active. AID 1259415, 2018; in the data active means activity change below about -60%; inconclusive means no clear call, values can overlap the other calls; inactive means above about -39%
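Two compound doses tested in HFFs infected with HCMV-luciferase, MOI 1 PFU/cell, 72 h at 37C. Lysate luminescence read with OneGlo; data normalized against buffer-only and 10uM Salinomycin inhibitor controls.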
MARV entry inh: qHTS for inhibitors of binding or entry into cells for Marburg Virus. Marburg virus pseudotyped entry inhibition, cell reporter. Potency, µM (highest dose often 37.8 µM), actives largely listed as inhibitors. 1.8% of 300,000 active; calls by dose curve; tested in HEK293 cells
Each line names hits and unclear results; the compound was inactive in the other large screens.

COc1ccc(CCNC(=O)c2cc(-c3ccc(Cl)cc3)on2)cc1OC	LASV entry inh inconclusive
CCCN1C(=O)C2=NC(C3CCCC3)=NC2N(CCC)C1=O (stereo unspecified)	none (no result: Vaccinia mCherry, FMDV antiviral, VACV Venus inh, LASV entry inh, HCMV antiviral)
CCc1nc(N)nc(N)c1-c1ccc(Cl)c([N+](=O)[O-])c1	FMDV antiviral inconclusive, VACV Venus inh 0.28µM, LASV entry inh inconclusive, HCMV antiviral -99, MARV entry inh inconclusive
O=S(=O)(NC1CC1)c1ccc(S(=O)(=O)N2CCCC(c3nc(-c4cccnc4)no3)C2)cc1 (stereo unspecified)	FMDV antiviral inconclusive, HCMV antiviral -66.3, MARV entry inh inconclusive
Cc1onc(-c2ccccc2)c1C(=O)N/N=C/c1c[nH]c2ccccc12	FMDV antiviral inconclusive, LASV entry inh 10µM
COC(=O)c1cccc(-n2nnnc2SCC(=O)Nc2nc3c(s2)CCCC3)c1	none (no result: Vaccinia mCherry)
Cc1ccc(OC[C@H](O)[C@H](C)NC(C)C)c2c1CCC2	MARV entry inh 15.8µM (no result: LASV entry inh)
Cc1onc(-c2ccccc2)c1C(=O)N/N=C/c1cc(Br)c(Br)o1	FMDV antiviral 25µM, LASV entry inh inconclusive, MARV entry inh inconclusive
O=C(c1nnsc1S(=O)(=O)c1ccc(Cl)cc1)N1CCOCC1	Vaccinia mCherry inconclusive, FMDV antiviral 16µM, VACV Venus inh inconclusive, LASV entry inh inconclusive, MARV entry inh inconclusive
Cc1c(C)c2cc3c(c(C)c2oc1=O)OCN(CCc1ccc(F)cc1)C3	none
COc1cccc(CCn2c(N)cc(=O)[nH]c2=S)c1OC	none (no result: FMDV antiviral, LASV entry inh, HCMV antiviral, MARV entry inh)
COc1ccccc1-c1nnc(Nc2nc3c(OC)cccc3s2)o1	Vaccinia mCherry inconclusive, LASV entry inh inconclusive, HCMV antiviral -76, MARV entry inh inconclusive
c1ccc(CSc2nc3ncccc3[nH]2)cc1	none (no result: MARV entry inh)
CC1C(=O)N(Cc2ccccc2F)c2ccccc2N1C(=O)c1c(F)cccc1F (stereo unspecified)	FMDV antiviral 35µM, HCMV antiviral inconclusive (no result: Vaccinia mCherry, VACV Venus inh, LASV entry inh, MARV entry inh)
COc1ccccc1C(=O)Nc1nc2ccccc2s1	FMDV antiviral 1.8µM, HCMV antiviral -99 (no result: Vaccinia mCherry, VACV Venus inh, LASV entry inh, MARV entry inh)
CC(=O)Nc1cccc(-c2csc(Nc3ccc(Cl)cn3)n2)c1	VACV Venus inh inconclusive (no result: LASV entry inh, MARV entry inh)
CCCCCCn1c(=O)[nH]c2c(c1=O)CCC2	none
COc1ccc(Cn2c(=O)c3oc4ccccc4c3n(Cc3ccccc3)c2=O)cc1	none (no result: MARV entry inh)
COc1ccc2cc(CNCCOCCOCCNCc3ccc4cc(OC)ccc4c3)ccc2c1	Vaccinia mCherry inconclusive, FMDV antiviral 39.8µM, VACV Venus inh inconclusive, LASV entry inh inconclusive, HCMV antiviral -97.6, MARV entry inh inconclusive
COCCCn1c(-c2ccc(OC)cc2)cc(C(=O)NC2CCCCCCC2)c1C	Vaccinia mCherry inconclusive, LASV entry inh inconclusive, HCMV antiviral -65, MARV entry inh inconclusive
CN(C)S(=O)(=O)c1ccc(Cl)c(C(=O)Nc2cccc([N+](=O)[O-])c2)c1	FMDV antiviral inconclusive, HCMV antiviral -64.9 (no result: Vaccinia mCherry, VACV Venus inh, LASV entry inh, MARV entry inh)
COc1ccc(-c2cc(-c3ccccc3)n3ncnc3n2)cc1	FMDV antiviral inconclusive, MARV entry inh inconclusive
COc1cc(CNCCSc2nnnn2C)ccc1OCc1ccc(F)cc1	HCMV antiviral -76.7, MARV entry inh inconclusive
Fc1cccc(CN(C2=NCCN2)c2c(Cl)cccc2Cl)c1	HCMV antiviral -63.0 (no result: LASV entry inh, MARV entry inh)
COc1ccc(NC(=O)/C=C/c2ccccc2)cn1	none
CCCC(=O)OC[C@H]1CN(C2CCCC2)S(=O)(=O)c2c(Oc3ccc(F)cc3OC)cccc2O1	none (no result: Vaccinia mCherry, FMDV antiviral, VACV Venus inh, LASV entry inh, MARV entry inh)
COC(=O)NNC(=O)COc1ccc(Cl)cc1	LASV entry inh inconclusive, HCMV antiviral -108 (no result: Vaccinia mCherry, VACV Venus inh)
Cc1cc(NC(=O)NC(=O)c2ccccc2NC(=O)CN)ccc1Oc1ncc(Br)cn1	VACV Venus inh inconclusive, HCMV antiviral -84, MARV entry inh inconclusive
O=C1C=CCC(/C=C/c2ccccc2)O1 (stereo unspecified)	Vaccinia mCherry inconclusive, FMDV antiviral inconclusive, VACV Venus inh 0.89µM, LASV entry inh inconclusive, HCMV antiviral inconclusive, MARV entry inh 8.2µM
O=C(NC1CCCCC1)c1ccc(CSc2nc3ccncc3n2Cc2cccc(F)c2)cc1	HCMV antiviral inconclusive, MARV entry inh inconclusive (no result: LASV entry inh)
CCOC(=O)CCN1C(=O)[C@H]2[C@H]3[C@H](O)[C@H](O)C/C(=N\OCc4ccccc4)[C@@H]3CC[C@H]2C1=O	none (no result: Vaccinia mCherry, FMDV antiviral, VACV Venus inh, LASV entry inh, HCMV antiviral)
COc1ccc([C@H]2/C(=C(\O)c3ccccc3)C(=O)C(=O)N2c2ncccn2)cc1OC	none (no result: Vaccinia mCherry, FMDV antiviral, VACV Venus inh, LASV entry inh, HCMV antiviral)
Cc1cc(C(=O)NCc2ccc3c(c2)OCO3)ccc1[N+](=O)[O-]	none (no result: Vaccinia mCherry, VACV Venus inh, LASV entry inh, MARV entry inh)
O=C(NCCc1ccccc1)c1ccc2c(c1)nc1n2CCOC1	none (no result: MARV entry inh)
O=[N+]([O-])c1ccccc1N=NNc1ccccc1	MARV entry inh inconclusive
CCCCN(CC)C(=O)CSc1nc2n[nH]c(C)c2c(=N)n1-c1ccc(CC)cc1	FMDV antiviral inconclusive (no result: MARV entry inh)
Oc1ccccc1Nc1nc(NCC2CCCO2)c2ccccc2n1 (stereo unspecified)	FMDV antiviral inconclusive, LASV entry inh inconclusive, MARV entry inh 14.6µM (no result: Vaccinia mCherry, VACV Venus inh)
CCC(NC(=O)Nc1ccc(O)cc1)(C(F)(F)F)C(F)(F)F	HCMV antiviral -70, MARV entry inh inconclusive (no result: Vaccinia mCherry)
COC(=O)[C@@]1(C=C2c3ccc(F)cc3[C@@H](OC)[C@@H]2C)[C@@H]2Oc3ccccc3[C@@H]21	none (no result: Vaccinia mCherry, FMDV antiviral, VACV Venus inh, LASV entry inh, HCMV antiviral)
COCCn1c(SCc2ccc(C(=O)OC)o2)nc2ccccc2c1=O	none (no result: FMDV antiviral)
CCc1nnc(NC(=O)c2ccc(S(=O)(=O)N3CCCCC3)cc2)s1	HCMV antiviral -66.4
Cc1ccc(S(=O)(=O)C(NC(=O)c2ccccc2)=C(Cl)Cl)cc1	Vaccinia mCherry inconclusive, FMDV antiviral 13µM, VACV Venus inh inconclusive, LASV entry inh inconclusive, HCMV antiviral -74, MARV entry inh inconclusive
CC(C)N1C(=O)C[C@H](S(=O)(=O)c2ccccc2)[C@H]1c1ccccc1	none (no result: Vaccinia mCherry, FMDV antiviral, VACV Venus inh, LASV entry inh, MARV entry inh)
CC(C)(C)c1ccc(OCC(=O)O)cc1	MARV entry inh inconclusive (no result: Vaccinia mCherry, VACV Venus inh)
COC(=O)c1cccc(-n2nnnc2SCC(=O)Nc2cc(C)on2)c1	HCMV antiviral -91 (no result: Vaccinia mCherry)
Cc1ccccc1N1C(N)=NC(N)=NC1(C)C	MARV entry inh inconclusive (no result: Vaccinia mCherry)
CCN(C(=O)c1ccc2c(=O)n3c(nc2c1)CCCCC3)c1cc(C)ccc1C	none
COc1ccccc1NC(=O)c1cc(-c2ccc(C)o2)nc2ccccc12	HCMV antiviral -71.5, MARV entry inh inconclusive
COc1ccc(C(=O)NCCS(=O)(=O)NCCc2ccccc2)cc1	none
Cc1ccc(-c2[nH]ncc2/C=N/n2c(COc3ccccc3C)nc3ccccc3c2=O)cc1	Vaccinia mCherry inconclusive, VACV Venus inh 11.2µM, LASV entry inh inconclusive, HCMV antiviral -88.7, MARV entry inh 11.2µM
CC(=O)Nc1nnc(-c2ccc3c(c2)CCCC3)o1	none (no result: LASV entry inh, MARV entry inh)
